A short description of experiment [1]: NCI Yeast Anticancer Drug Screen. Data for the rad50 strain (AID 155).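 Further: 0% = growth of vehicle-only cultures of the same strain.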 The settings on record: S. cerevisiae rad50 strain growth inhibition, active compounds read high. In outline:
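Genetically altered yeast (DNA repair pathway); compound treatment; growth inhibition vs vehicle ctrl.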

Experiment [2] can be described thus: NCI Yeast Anticancer Drug Screen. Data for the mec2-1 strain (AID 157). The settings on record: S. cerevisiae mec2-1 strain, active compounds read high. In outline:
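Strain: mec2-1 (DNA repair/cell cycle alteration). Compound exposure, then growth measured; inhibition expressed relative to vehicle.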

Experiment [3] is described as follows: NCI Yeast Anticancer Drug Screen. Data for the sgs1 mgt1 strain (AID 161).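 Further: 0% = growth of cultures given vehicle only.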 The settings on record: S. cerevisiae sgs1 mgt1 strain, active compounds read high. In outline:
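Inhibition of yeast growth, normalised to vehicle-treated controls, is reported for a strain bearing genetic alterations in DNA damage repair.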

A short description of experiment [4]: NCI Yeast Anticancer Drug Screen. Data for the cln2 rad14 strain (AID 165).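 Further: 0% = growth equal to vehicle treated cultures.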 The settings on record: S. cerevisiae cln2 rad14 strain, active compounds read high. In outline: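 Compounds are applied to the cln2 rad14 yeast strain, and growth is then compared with that of vehicle-treated cultures to give inhibition.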
The nature of experiment [5]: NCI Yeast Anticancer Drug Screen. Data for the bub3 strain (AID 167). The settings on record: S. cerevisiae bub3 mutant strain, active compounds read high. In outline:
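Yeast carrying a defined mutation is treated with each compound, and growth is compared with that of vehicle-exposed cells to give inhibition.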

Experiment [6] in a line: NCI Yeast Anticancer Drug Screen. Data for the mlh1 rad18 strain (AID 175). The settings on record: S. cerevisiae mlh1 rad18 strain growth inhibition, active compounds read high. The procedure, abridged:
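Read-out is yeast growth inhibition, calculated against vehicle-only controls. The compound was applied to a strain engineered with DNA damage repair alterations.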

[7] abbreviates: at 5.0 µM (retest, dose inferred, filed as 0.5).
Setting [8] is: at 50.0 µM (retest, dose inferred, filed as 5.0).

Molecules are shown by their SMILES. This is part of a sample that, as a whole, favours compounds with a hit. Of some 79,000 tested, about 15% had one in any assay. Values without a mark were called inactive. Activity calls are given as the source filed them. No stated cut-off is given here; in the data, active means growth inhibition above about 70%; inactive means the rest.

On to `CC(C)CCN1CCC2(CCCCC2)CC1`, for which the growth inhibition in experiment [1] (setting [7]) was 4%; in experiment [1] (setting [8]), 1%; in experiment [1] (at 50.0 µM), 40.5%; in experiment [2] (setting [7]), 5%; in experiment [2] (setting [8]), -6%; in experiment [2] (at 50.0 µM), 24.1%. In addition, the growth inhibition in experiment [3] (setting [7]) was 6%; in experiment [3] (setting [8]), 0%; in experiment [3] (at 50.0 µM), 51.3%; in experiment [4] (setting [7]), 7%; in experiment [4] (setting [8]), -5%; in experiment [4] (at 50.0 µM), 88.3% (active). The growth inhibition in experiment [5] (setting [7]) was 2%; in experiment [5] (setting [8]) it was -3%; in experiment [5] (at 50.0 µM), 59.5%; in experiment [6] (setting [7]) it was 5%; in experiment [6] (setting [8]) it was 3%; in experiment [6] (at 50.0 µM), 66.3%.
Turning to `C(=N\NC1=NCCN1)/c1cccc2cc3ccncc3nc12`, the growth inhibition in experiment [1] (setting [7]) was 8%; in experiment [1] (setting [8]), 66%; in experiment [1] (at 50.0 µM), 86.5% (active); in experiment [2] (setting [7]) it was 7%; in experiment [2] (setting [8]), 60%; in experiment [2] (at 50.0 µM) it was 91% (active). For the same molecule, the growth inhibition in experiment [3] (setting [7]) is -4%; in experiment [3] (setting [8]), 63%; in experiment [3] (at 50.0 µM), 83.8% (active); in experiment [4] (setting [7]) it was -6%; in experiment [4] (setting [8]), 53%; in experiment [4] (at 50.0 µM), 88% (active). Besides, the growth inhibition in experiment [5] (setting [7]) is -12%; in experiment [5] (setting [8]), 27%; in experiment [5] (at 50.0 µM), 87.7% (active); in experiment [6] (setting [7]), -9%; in experiment [6] (setting [8]), 53%; in experiment [6] (at 50.0 µM), 82.5% (active).
For the molecule `Nc1ncnc2c1c(-c1ccccc1)cn2-c1ccc(I)cc1`, the growth inhibition in experiment [1] (setting [7]) is 54%; in experiment [1] (setting [8]) it was -2%; in experiment [1] (at 50.0 µM) it was 33.4%; in experiment [2] (setting [7]), 23%; in experiment [2] (setting [8]), 0%; in experiment [2] (at 50.0 µM) it was 75.2% (active). Besides, the growth inhibition in experiment [3] (setting [7]) is 65%; in experiment [3] (setting [8]) it was -3%; in experiment [3] (at 50.0 µM), 41.1%; in experiment [4] (setting [7]) it was 24%; in experiment [4] (setting [8]), -2%; in experiment [4] (at 50.0 µM), 94.2% (active). For the same molecule, the growth inhibition is 32% in experiment [5] (setting [7]); 0% in experiment [5] (setting [8]); 97.3% (active) in experiment [5] (at 50.0 µM); 26% in experiment [6] (setting [7]); -2% in experiment [6] (setting [8]); 47.9% in experiment [6] (at 50.0 µM).
With `CCCCCCCCCC(C)CC(=O)NCCCN(C)CCCCN(C)C` (configuration not stated) (tested in a mixture with another compound), the growth inhibition is -24% in experiment [1] (setting [7]); 67% in experiment [1] (setting [8]); 88.8% (active) in experiment [1] (at 50.0 µM); 26% in experiment [2] (setting [7]); 68% in experiment [2] (setting [8]); 80.2% (active) in experiment [2] (at 50.0 µM). In addition, the growth inhibition in experiment [3] (setting [7]) was 35%; in experiment [3] (setting [8]) it was 93% (active); in experiment [3] (at 50.0 µM), 87% (active); in experiment [4] (setting [7]) it was 28%; in experiment [4] (setting [8]), 27%; in experiment [4] (at 50.0 µM), 62.1%. The growth inhibition in experiment [5] (setting [7]) was -17%; in experiment [5] (setting [8]), 86% (active); in experiment [5] (at 50.0 µM), 90.2% (active); in experiment [6] (setting [7]) it was 34%; in experiment [6] (setting [8]), 76% (active); in experiment [6] (at 50.0 µM), 82.3% (active).
Turning to `CC(C)(O)[C@H](CCO)O[Si](c1ccccc1)(c1ccccc1)C(C)(C)C`, the growth inhibition in experiment [1] (setting [7]) was 26%; in experiment [1] (setting [8]) it was 97% (active); in experiment [1] (at 50.0 µM) it was 98.3% (active); in experiment [2] (setting [7]) it was 18%; in experiment [2] (setting [8]), 98% (active); in experiment [2] (at 50.0 µM) it was 92% (active). The growth inhibition in experiment [3] (setting [7]) was 13%; in experiment [3] (setting [8]) it was 97% (active); in experiment [3] (at 50.0 µM) it was 98.2% (active); in experiment [4] (setting [7]), 17%; in experiment [4] (setting [8]), 97% (active); in experiment [4] (at 50.0 µM), 97.5% (active). In addition, the growth inhibition in experiment [5] (setting [7]) was 4%; in experiment [5] (setting [8]) it was 98% (active); in experiment [5] (at 50.0 µM) it was 98.5% (active); in experiment [6] (setting [7]), 23%; in experiment [6] (setting [8]) it was 97% (active); in experiment [6] (at 50.0 µM), 98.6% (active).
As to `Cc1nn(-c2ccc(S(=O)(=O)[O-])cc2)c([O-])c1N=[N+](C)c1ccc(-c2ccc(N=Nc3ccc4c(S(=O)(=O)[O-])cc(S(=O)(=O)[O-])c(N)c4c3[O-])c([O-])c2)cc1[O-].[Cu+2].[Cu+2].[Na+]`, the growth inhibition is 6% in experiment [1] (setting [7]); -15% in experiment [1] (setting [8]); -26.5% in experiment [1] (at 50.0 µM); -3% in experiment [2] (setting [7]); -17% in experiment [2] (setting [8]); 18.9% in experiment [2] (at 50.0 µM). For the same molecule, the growth inhibition in experiment [3] (setting [7]) was 6%; in experiment [3] (setting [8]), -15%; in experiment [3] (at 50.0 µM), -19.4%; in experiment [4] (setting [7]), -7%; in experiment [4] (setting [8]), -28%; in experiment [4] (at 50.0 µM) it was 64.5%. Besides, the growth inhibition in experiment [5] (setting [7]) is -9%; in experiment [5] (setting [8]), -11%; in experiment [5] (at 50.0 µM), -60.1%; in experiment [6] (setting [7]), -9%; in experiment [6] (setting [8]), -4%; in experiment [6] (at 50.0 µM), 17.6%.
On to `COc1ccc(C(c2ccccc2C(=O)O)c2ccc(OC)c3ccccc23)c2ccccc12`, for which the growth inhibition in experiment [1] (setting [7]) is 47%; in experiment [1] (setting [8]), 94% (active); in experiment [1] (at 50.0 µM), 59.6%; in experiment [2] (setting [7]) it was 70% (active); in experiment [2] (setting [8]), 96% (active); in experiment [2] (at 50.0 µM) it was 88.8% (active). Moreover, the growth inhibition in experiment [3] (setting [7]) was 97% (active); in experiment [3] (setting [8]), 96% (active); in experiment [3] (at 50.0 µM) it was 87.8% (active); in experiment [4] (setting [7]), 96% (active); in experiment [4] (setting [8]) it was 95% (active); in experiment [4] (at 50.0 µM) it was 89% (active). Moreover, the growth inhibition in experiment [5] (setting [7]) is 94% (active); in experiment [5] (setting [8]), 95% (active); in experiment [5] (at 50.0 µM), 89.8% (active); in experiment [6] (setting [7]) it was 97% (active); in experiment [6] (setting [8]), 96% (active); in experiment [6] (at 50.0 µM), 88.7% (active).
Regarding `Clc1sc2ccccc2c1Cl`, the growth inhibition in experiment [1] (setting [7]) is 2%; in experiment [1] (setting [8]), -18%; in experiment [1] (at 50.0 µM) it was 22.2%; in experiment [2] (setting [7]) it was -5%; in experiment [2] (setting [8]), -3%; in experiment [2] (at 50.0 µM), -11.9%. Besides, the growth inhibition in experiment [3] (setting [7]) was 2%; in experiment [3] (setting [8]) it was 1%; in experiment [3] (at 50.0 µM), 25.2%; in experiment [4] (setting [7]), 4%; in experiment [4] (setting [8]), -4%; in experiment [4] (at 50.0 µM) it was 36.6%. Besides, the growth inhibition was -79% in experiment [5] (setting [7]); 0% in experiment [5] (setting [8]); -7.55% in experiment [5] (at 50.0 µM); -1% in experiment [6] (setting [7]); -2% in experiment [6] (setting [8]); 14.6% in experiment [6] (at 50.0 µM).
For `Cc1cc(N(CCC#N)CCC#N)ccc1/C(Sc1ccccc1)=C(\NC(=O)/C=C/c1ccccc1)C(=O)Sc1ccccc1`, the growth inhibition in experiment [1] (setting [7]) is 28%; in experiment [1] (setting [8]), 28%; in experiment [1] (at 50.0 µM), 86.6% (active); in experiment [2] (setting [7]) it was 21%; in experiment [2] (setting [8]) it was 21%; in experiment [2] (at 50.0 µM) it was 90% (active). Also, the growth inhibition in experiment [3] (setting [7]) is 25%; in experiment [3] (setting [8]), 25%; in experiment [3] (at 50.0 µM), 90.9% (active); in experiment [4] (setting [7]) it was 17%; in experiment [4] (setting [8]) it was 17%; in experiment [4] (at 50.0 µM) it was 64.5%. The growth inhibition in experiment [5] (setting [7]) is 21%; in experiment [5] (setting [8]) it was 21%; in experiment [5] (at 50.0 µM), 87.2% (active); in experiment [6] (setting [7]), 24%; in experiment [6] (setting [8]) it was 24%; in experiment [6] (at 50.0 µM), 75.1% (active).

The values above are taken from PubChem BioAssay (NCI).
